BAZ2B block = qHTS Assay for Inhibitors of BAZ2B | AlphaScreen BAZ2B-H3K14Ac peptide displacement | Potency, µM (doses to about 114 µM), for inactives: at the highest dose activity change, negative = inhibition, usual class: inhibitors | 360,000 tested, 4.4% active | AID 504333, 2011; also: potency is read from the fitted curve at half-maximal effect; % is scaled to controls: 0 for no effect and ±100 for the full control effect; nearly all actives have a fitted effect of over 60% in size
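Complex of BAZ2B and biotin-H3K14Ac (50 nM apiece) forms over 30 min at RT, then faces library compounds up to 110 uM for another 30 min; AlphaScreen beads added, 20 min dark incubation, luminescence read.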
HP1b chromo inh = HTS for Inhibitors of HP1-beta Chromodomain Interactions with Methylated Histone Tails; Chromobox protein homolog 1 (Homo sapiens), P83916; AlphaScreen HP1-beta / biotin-H3K9me3 peptide binding; Potency, µM (doses to about 114 µM), for inactives: at the highest dose activity change, negative = inhibition, actives largely listed as inhibitors; 390,000 tested, 0.56% active; AID 540317, 2011; also: potency is read from the fitted curve at half-maximal effect; nearly all actives have a fitted effect of over 70% in size
Target sequence (P83916 whole entry, looked up): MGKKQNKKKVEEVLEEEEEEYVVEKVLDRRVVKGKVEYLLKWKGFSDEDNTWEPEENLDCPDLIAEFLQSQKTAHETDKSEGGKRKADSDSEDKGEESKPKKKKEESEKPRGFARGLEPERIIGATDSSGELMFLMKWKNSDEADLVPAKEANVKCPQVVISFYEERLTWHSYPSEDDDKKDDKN
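Compound inhibition of the preformed complex between 50 nM HP1-beta and 50 nM biotinylated H3K9me3 peptide was read by AlphaScreen. Buffer was PBS pH 7.4 with 0.01% Tween-20. Incubations ran 30 min at room temperature, with 10 ug/mL donor/acceptor beads.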
PI5P4K alpha inh = qHTS for Inhibitors of phosphatidylinositol 5-phosphate 4-kinase (PI5P4K); PI5P4Kalpha enzyme, ADP-Glo luminescence, 60 min; hits give low values; max response, %; 330,000 tested, 1.2% active; AID 652105, 2013; active = max response of -50% or lower; inconclusive = between -30% and -50%; inactive = -30% or higher; also: value at the top dose of about 77 µM; % is scaled to controls: 0 for no effect and ±100 for the full control effect
Target sequence (P48426 whole entry, looked up): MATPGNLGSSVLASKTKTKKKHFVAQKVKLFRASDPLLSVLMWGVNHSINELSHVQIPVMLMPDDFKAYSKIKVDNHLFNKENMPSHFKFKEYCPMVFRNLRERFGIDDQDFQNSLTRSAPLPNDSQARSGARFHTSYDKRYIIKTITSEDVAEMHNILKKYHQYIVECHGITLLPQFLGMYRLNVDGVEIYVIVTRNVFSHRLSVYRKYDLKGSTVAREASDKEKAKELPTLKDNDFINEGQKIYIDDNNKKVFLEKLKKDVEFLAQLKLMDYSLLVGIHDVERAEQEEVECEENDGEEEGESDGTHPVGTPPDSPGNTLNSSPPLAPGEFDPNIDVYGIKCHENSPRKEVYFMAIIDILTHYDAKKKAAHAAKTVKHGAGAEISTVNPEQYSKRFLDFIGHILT
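ADP-Glo luminescence end-point read after a 60 min room-temperature kinase reaction of PI5P4Kalpha plus substrate, initiated with ATP at 5 microM final. Buffer: 0.038 M HEPES pH 7.4, EGTA, 0.1% CHAPS, 5% DMSO.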
PLK1 PBD inh = qHTS for Inhibitors of PLK1-PDB (polo-like kinase 1 - polo-box domain): Primary Screen. Serine/threonine-protein kinase PLK1 (Homo sapiens), P53350. Plk1 PBD binding of FITC phosphopeptide, fluorescence polarization. Potency, µM, without a hit: max response, negative = inhibition, hits mostly inhibitors. 360,000 tested, 2.8% active. AID 720504, 2013; also: potency is read from the fitted curve at half-maximal effect; series mostly up to about 57 µM; % is scaled to controls: 0 for no effect and ±100 for the full control effect; nearly all actives have a fitted effect of over 65% in size
JMJD2A Tudor inh = qHTS Assay for Inhibitors of JMJD2A-Tudor Domain; Lysine-specific demethylase 4A (Homo sapiens), O75164; AlphaScreen JMJD2A-Tudor / H3K4me3 peptide binding; Potency, µM (titrated, usually from 114 µM), without a hit: at the top dose activity change, negative = inhibition, actives largely listed as inhibitors; 390,000 tested, 4.4% active; also: potency is read from the fitted curve at half-maximal effect; % is scaled to controls: 0 for no effect and ±100 for the full control effect; nearly all actives have a fitted effect of over 50% in size
KAT2A inh = qHTS Assay for Inhibitors of GCN5L2; Histone acetyltransferase KAT2A (Homo sapiens), Q92830; GCN5L2 HAT assay, ThioGlo1 CoA-SH fluorescence; Potency, µM (highest dose often 58.9 µM), for the others: at the top dose activity change, negative = inhibition, hits mostly inhibitors; 390,000 tested, 0.21% active; also: potency is read from the fitted curve at half-maximal effect; % is scaled to controls: 0 for no effect and ±100 for the full control effect
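Preincubate 20nM GCN5L2 with compound 15 min, RT → add 50uM ThioGlo1 + 75uM H3(1-25) + 70uM acetyl-CoA → read fluorescence 0 and 20 min. Primary qHTS; fluorescent artifacts likely.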
Active calls of the source: *; [ ] = dose if it differs, or a comment. Only some compounds are listed: those with a hit (about 7% of all), similar ones and a draw of the others. Unless noted, calls follow the shape of the dose curve; as a rule, active = well fitted curve in the direction sought with a large enough effect; inconclusive = small, poorly fitted or top-dose-only effect, or another doubt; inactive = no such curve, though single readings can be large; an effect the other way counts as inactive or inconclusive.

Results for CC(=O)Nc1ccc(S(=O)(=O)Nc2ccc(N3CCOCC3)cc2)cc1 ?
BAZ2B block: -8.4%; HP1b chromo inh: 21.4%; PI5P4K alpha inh: -7.5; PLK1 PBD inh: 1.4%; JMJD2A Tudor inh: -2.9%; KAT2A inh: -0.7%

What do the screens show for `Cc1c(Cc2ccccc2)c(=O)oc2cc(OC(C)C(=O)NCC3CCC(C(=O)O)CC3)c(Cl)cc12` (stereo not drawn)?
BAZ2B block: -21.0%; HP1b chromo inh: 48.6%; PI5P4K alpha inh: 7.2; PLK1 PBD inh: -1.2%; JMJD2A Tudor inh: -8.2%; KAT2A inh: 0.3%

How did Cc1c(C(=O)NC(=S)NCc2cccnc2)cccc1[N+](=O)[O-] do in these assays?
BAZ2B block: -6.5%; HP1b chromo inh: 1.4%; PI5P4K alpha inh: 6.1; PLK1 PBD inh: 10.0%; JMJD2A Tudor inh: -12.5%; KAT2A inh: -13.2%

What do the screens show for `CCCC(=O)Nc1sc2c(c1C#N)CCCC2`?
BAZ2B block: 7.6%; HP1b chromo inh: 23.7%; PI5P4K alpha inh: 0.8; PLK1 PBD inh: -16.5%; JMJD2A Tudor inh: -7.4%; KAT2A inh: 0.8%

How did CCn1c(SCC(=O)OC)nc2sc3c(c2c1=O)CCC3 do in these assays?
BAZ2B block: 50.1µM*; HP1b chromo inh: inconclusive; PLK1 PBD inh: -16.1%; JMJD2A Tudor inh: 50.1µM*; KAT2A inh: -21.4%

Results for Cc1ccc(C)c(CNC(=O)C2CCN(c3nc4ccccc4nc3C(F)(F)F)CC2)c1 ?
BAZ2B block: -1.5%; HP1b chromo inh: 0.7%; JMJD2A Tudor inh: -9.7%; KAT2A inh: -1.8%

How did O=C(NNC(=O)C1[C@H]2CCCC[C@@H]12)Nc1cccc2ccccc12 (stereo partly drawn) do in these assays?
BAZ2B block: -0.1%; HP1b chromo inh: 28.7%; PI5P4K alpha inh: -0.9; PLK1 PBD inh: 0.3%; JMJD2A Tudor inh: -13.5%; KAT2A inh: 25.1µM*

Results for CCOC(=O)CN1C(=O)S/C(=C/c2ccc(N3CCCCC3)o2)C1=O ?
BAZ2B block: -7.4%; HP1b chromo inh: 17.5%; PI5P4K alpha inh: -3.7; PLK1 PBD inh: 73.3%; JMJD2A Tudor inh: 50.1µM*; KAT2A inh: -2.1%

How did CCN(CC)c1ccc(NC(=O)c2ccc3c(c2)OCO3)cc1 do in these assays?
BAZ2B block: 44.7µM*; HP1b chromo inh: inconclusive; PI5P4K alpha inh: -2.4; PLK1 PBD inh: -0.5%; JMJD2A Tudor inh: inconclusive; KAT2A inh: -11.9%

How did COc1ccc(CCN2C(=NC(=O)CC(C)C)SC3CS(=O)(=O)CC32)cc1OC (stereo not drawn) do in these assays?
BAZ2B block: 0.4%; HP1b chromo inh: 42.5%; PI5P4K alpha inh: 1.5; PLK1 PBD inh: 2.5%; JMJD2A Tudor inh: -1.9%; KAT2A inh: -0.6%

Results for CCc1cc2c(cc3c(=O)n(CC(=O)NC4CCC(C)CC4)ncn32)s1 (stereo not drawn) ?
BAZ2B block: 1.3%; HP1b chromo inh: 11.1%; JMJD2A Tudor inh: -13.8%; KAT2A inh: -5.8%

How did CC(=O)Nc1ccc(SC[C@H](CC(C)C)N2CCN(CC(C)C)CCC2=O)cc1 do in these assays?
BAZ2B block: -10.4%; HP1b chromo inh: 34.6%; PI5P4K alpha inh: -3.3; PLK1 PBD inh: 26.7µM*; JMJD2A Tudor inh: -21.7%; KAT2A inh: -14.4%

How did COc1ccccc1C(=O)NC(=S)/C=C1/N(C)c2ccccc2C1(C)C do in these assays?
BAZ2B block: 11.2µM*; HP1b chromo inh: -85.0%; PI5P4K alpha inh: 14.7; PLK1 PBD inh: -19.3%; JMJD2A Tudor inh: 15.8µM*; KAT2A inh: -6.4%

Results for CCOc1ccc(CN2CCN(Cc3ccc4c(c3)c3ccccc3n4CC)CC2)cc1 ?
BAZ2B block: 10µM*; HP1b chromo inh: inconclusive; JMJD2A Tudor inh: 22.4µM*; KAT2A inh: -11.3%

How did COc1cnc(-c2ccccn2)nc1Sc1ccc(F)cc1 do in these assays?
BAZ2B block: 28.2µM*; HP1b chromo inh: 13.3%; PI5P4K alpha inh: -2.2; PLK1 PBD inh: 1.8%; JMJD2A Tudor inh: inconclusive; KAT2A inh: -12.7%

What do the screens show for `O=C(Nc1ccc(N2CCN(c3ccc(F)cc3)CC2)c(C(=O)O)c1)c1cccs1`?
BAZ2B block: 5.3%; HP1b chromo inh: 47.5%; JMJD2A Tudor inh: -14.3%; KAT2A inh: -1.9%

What do the screens show for `COc1ccc(N2CC(C(=O)N/N=C/c3ccc(C)cc3)CC2=O)cc1` (stereo not drawn)?
BAZ2B block: -11.0%; HP1b chromo inh: 28.1%; PI5P4K alpha inh: 0.8; PLK1 PBD inh: -9.5%; JMJD2A Tudor inh: -15.3%; KAT2A inh: -7.9%

How did CN1CCN(c2ncncc2-c2cccnc2)CC1 do in these assays?
KAT2A inh: 0.891µM*

How did C#CCOCCOCCOCCNc1nc(N2CCOCC2)nc(N2CCN(C(=O)CCCCCCCCCCNC(=O)[C@H]([C@@H](C)CC)n3cc(CCCCN=C(N)N)nn3)CC2)n1 do in these assays?
BAZ2B block: inconclusive; HP1b chromo inh: 19.8%; PI5P4K alpha inh: inconclusive; PLK1 PBD inh: 2.0%; JMJD2A Tudor inh: -34.3%; KAT2A inh: 0.5%

Results for CN1c2ccccc2C(C)(C)C12C=Nc1c(ccc3ccccc13)O2 (stereo not drawn) ?
BAZ2B block: 50.1µM*; HP1b chromo inh: -0.2%; PI5P4K alpha inh: 10.6; PLK1 PBD inh: -5.0%; JMJD2A Tudor inh: inconclusive; KAT2A inh: inconclusive

How did O=C(COc1ccc(Br)cc1Br)NC(=S)N1CCCc2ccccc21 do in these assays?
BAZ2B block: 50.1µM*; HP1b chromo inh: -6.2%; PLK1 PBD inh: -15.7%; JMJD2A Tudor inh: 50.1µM*; KAT2A inh: -2.0%

Results for O=C(c1cc[n+]([O-])cc1)N1CCc2c([nH]c3ccccc23)C1c1ccccc1Cl (stereo not drawn) ?
BAZ2B block: inconclusive; HP1b chromo inh: 21.7%; PI5P4K alpha inh: -4.9; PLK1 PBD inh: -4.2%; JMJD2A Tudor inh: -14.7%; KAT2A inh: -16.2%

Results for Nc1ccc(Oc2ccc([N+](=O)[O-])cc2[N+](=O)[O-])cc1 ?
BAZ2B block: -5.1%; HP1b chromo inh: inconclusive; PLK1 PBD inh: -3.9%; JMJD2A Tudor inh: inconclusive; KAT2A inh: -5.1%

Results for CCn1nc(C(=O)OCC(=O)NC(C)C)c2ccccc2c1=O ?
BAZ2B block: -3.7%; HP1b chromo inh: -10.8%; PI5P4K alpha inh: -22.4; PLK1 PBD inh: 18.9µM*; JMJD2A Tudor inh: inconclusive; KAT2A inh: -5.9%

What do the screens show for `CN(CC(=O)Nc1c(Cl)cccc1Cl)C(=O)c1sccc1-c1ccccc1`?
BAZ2B block: 8.6%; HP1b chromo inh: 3.9%; PI5P4K alpha inh: 0.6; PLK1 PBD inh: -6.5%; JMJD2A Tudor inh: -4.1%; KAT2A inh: -19.4%

Assay outcomes from PubChem.
